# Calls of active or inactive are those of the source. The calls were made as follows: active = hit-call score of the fitted dose curve at least 0.9, where 1 is the maximum; inactive = score below 0.9.
# Assay: BSK_CASM3C_SRB: Viability Assessment in the BioMAP Diversity Plus: CASM3C Assay (AID 2283050);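 also: total protein by SRB staining as cytotoxicity measure in parallel cultures; cells exposed to compound for 24 h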
# Conditions: primary human coronary artery smooth muscle cells
Structure (SMILES),outcome,AC50
O=C(O)C1C2CCC(O2)C1C(=O)O (stereo not drawn),inactive,
Nc1ccc(Cl)cc1N,inactive,
OCCCl,inactive,
c1ccc2c(c1)-c1cccc3cccc-2c13,inactive,
CCCCCCCCn1sccc1=O,,14.7 µM (active)
c1ccc(C2CO2)cc1 (stereo not drawn),inactive,
CC(C)(C)OOC(C)(C)CCC(C)(C)OOC(C)(C)C,inactive,
c1ccc2c(c1)oc1ccccc12,inactive,
CN(C)c1ccc(C(=O)c2ccc(N(C)C)cc2)cc1,inactive,
Oc1ccccc1Cl,inactive,
Clc1ccccc1Cl,inactive,
O=C(N[C@H](c1ccccc1)[C@@H]1CN2CCC1CC2)c1c(Cl)ccc(C(F)(F)F)c1Cl,inactive,
ClCCOCCCl,inactive,
Cc1ccc([N+](=O)[O-])cc1,inactive,
CO[C@@H]1[C@H](OC(=O)NC(=O)CCl)CC[C@]2(CO2)[C@H]1[C@@]1(C)O[C@@H]1CC=C(C)C,inactive,
Nc1ccc([N+](=O)[O-])cc1,inactive,
Nc1ccc(Oc2ccc(N)cc2)cc1,inactive,
CC(C)(O)c1cnn2c(-c3ccc(F)c(-c4c(F)cccc4C#N)c3)cnc2n1,inactive,
OCCCBr,inactive,
[O-][Cl+]O,inactive,
C1=Cc2cccc3cccc1c23,inactive,
CN(C)C(=O)Nc1ccc(Cl)cc1,inactive,
ClC1=C(Cl)C2(Cl)C3C(Cl)C=CC3C1(Cl)C2(Cl)Cl (stereo not drawn),,32 µM (active)
Cc1ccc(N=C=O)cc1N=C=O,inactive,
O=Cc1ccco1,inactive,
CCCSC(=O)N(CCC)CCC,inactive,
Clc1ccc(Cl)c(Cl)c1,inactive,
CCC12COCN1COC2,inactive,

# From PubChem BioAssay (EPA / NIEHS)
